Structures are written as SMILES. Activity calls are given as the source filed them. How the source made its calls: active means hit-call score of the fitted dose curve at least 0.9, where 1 is the maximum; inactive means score below 0.9.

Holding throughout (details): mRNA level, 48 h; actives raise or lower the signal
Read-out in test [1]: Cytochrome P450 7A1 (Homo sapiens) (UniProt P22680)
Kind of test: LTEA_HepaRG_CYP7A1: Life Technologies and Expression Analysis (LTEA) Assay for Cytochrome P450 7A1 (CYP7A1) using HepaRG (AID 2283496). Summed up:
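Using 0.5% DMSO as vehicle and baseline, chemicals were tested in duplicate over an 8-point range from 100 uM on HepaRG cells for 48 h; qRT-PCR signals were normalised to ACTB, GAPDH and POLR2A.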

Read-out in test [2]: Glutathione S-Transferase (GSTA2), GSTA2 (gene 2939)
Kind of test: LTEA_HepaRG_GSTA2: Life Technologies and Expression Analysis (LTEA) Assay for Glutathione S-Transferase (GSTA2) using HepaRG (AID 2283497). The gist of the method: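 qRT-PCR readout of GSTA2 transcript, normalized to three housekeeping genes, fitted bidirectionally against 0.5% DMSO baseline. Differentiated HepaRG cells received compound for 48 h at 8 concentrations (top 100 uM, half-log steps).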

Read-out in test [3]: growth arrest and DNA damage 45 (GADD45G), GADD45G (gene 10912)
Briefly: LTEA_HepaRG_GADD45G: Life Technologies and Expression Analysis (LTEA) Assay for growth arrest and DNA damage 45 (GADD45G) using HepaRG (AID 2283499). The gist of the method:
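Differentiated human HepaRG cells, 48 h post-plating, exposed 48 h in serum-free induction medium to 8 half-log concentrations (top 100 uM, 0.5% DMSO) in duplicate. GADD45G mRNA measured by Fluidigm TaqMan qRT-PCR, normalized to ACTB, GAPDH, POLR2A; bidirectional fit versus DMSO.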

Read-out in test [4]: Glutamate-cysteine ligase regulatory (GCLM), GCLM (gene 2730)
Kind of test: LTEA_HepaRG_GCLM: Life Technologies and Expression Analysis (LTEA) Assay for Glutamate-cysteine ligase regulatory (GCLM) using HepaRG (AID 2283500). Summed up: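 HepaRG, 48 h dosing, 100 uM top, half-log x8, 0.5% DMSO vehicle. Readout: GCLM mRNA by TaqMan qRT-PCR, housekeeping-normalized (ACTB/GAPDH/POLR2A). Curves fit bidirectionally vs DMSO baseline.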

Read-out in test [5]: Glutathione S-transferase M3 (GSTM3), GSTM3 (gene 2947)
Briefly: LTEA_HepaRG_GSTM3: Life Technologies and Expression Analysis (LTEA) Assay for Glutathione S-transferase M3 (GSTM3) using HepaRG (AID 2283501). The gist of the method:
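Differentiated human HepaRG cells were exposed in duplicate for 48 h in serum-free induction medium, 8 points from 100 uM top in half-log steps, 0.5% DMSO. GSTM3 mRNA was measured by TaqMan qRT-PCR, normalized to ACTB, GAPDH and POLR2A; bidirectional fit versus DMSO.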

Read-out in test [6]: Heat shock 70 kDa protein 1 (HSPA1A), gene 3303
Briefly: LTEA_HepaRG_HSPA1A: Life Technologies and Expression Analysis (LTEA) Assay for Heat shock 70 kDa protein 1 (HSPA1A) using HepaRG (AID 2283502). The gist of the method: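 HepaRG, 48 h exposure, 8-pt half-log CRC from 100 uM in 0.5% DMSO, duplicates. Readout: TaqMan qRT-PCR of HSPA1A mRNA, housekeeping-normalized (ACTB/GAPDH/POLR2A). Bidirectional fit vs 0.5% DMSO baseline.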

Read-out in test [7]: Hypoxia-inducible factor 1-alpha (Homo sapiens) (UniProt Q16665)
Briefly: LTEA_HepaRG_HIF1A: Life Technologies and Expression Analysis (LTEA) Assay for Hypoxia-inducible factor 1 (HIF1A) Trancription factor using HepaRG (AID 2283503). Summed up: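 Gain- or loss-of-signal HIF1A mRNA changes are fitted against a DMSO baseline. HepaRG cultures receive eight concentrations, highest 100 uM, for 48 h in serum-free induction medium with 0.5% DMSO.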

Read-out in test [8]: 3-Hydroxy-3-Methylglutaryl-CoA Synthase 2 (HMGCS2), HMGCS2 (gene 3158)
Kind of test: LTEA_HepaRG_HMGCS2: Life Technologies and Expression Analysis (LTEA) Assay for 3-Hydroxy-3-Methylglutaryl-CoA Synthase 2 (HMGCS2) using HepaRG (AID 2283504). Summed up:
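Human HepaRG cells in serum-free induction medium were exposed in duplicate for 48 h to 8-point half-log series from 100 uM top in 0.5% DMSO. HMGCS2 mRNA measured by TaqMan qRT-PCR, normalised to ACTB, GAPDH, POLR2A; bidirectional fit versus DMSO.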

Read-out in another test: HGF (gene 3082)
Kind of test: LTEA_HepaRG_HGF: Life Technologies and Expression Analysis (LTEA) Assay for Hepatocyte Growth Facto (HGF) using HepaRG (AID 2283505). The gist of the method:
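Differentiated HepaRG cells in serum-free induction medium exposed 48 h in duplicate, 8 half-log concentrations from 100 uM in 0.5% DMSO. HGF mRNA by qRT-PCR, normalised to ACTB, GAPDH, POLR2A; bidirectional fitting.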

Read-out in test [9]: Insulin Like Growth Factor 1 (IGF1), IGF1 (gene 3479)
Briefly: LTEA_HepaRG_IGF1: Life Technologies and Expression Analysis (LTEA) Assay for Insulin Like Growth Factor 1 (IGF1) using HepaRG (AID 2283506). Summed up: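 qRT-PCR readout of IGF1 mRNA, normalized to three housekeeping genes, after 48 h chemical exposure of HepaRG cells. Concentrations: 8-point half-log series, top 100 uM, 0.5% DMSO vehicle. Gain or loss fitted against DMSO baseline.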

Read-out in test [10]: Intercellular Adhesion Molecule 1 (ICAM1), ICAM1 (gene 3383)
Kind of test: LTEA_HepaRG_ICAM1: Life Technologies and Expression Analysis (LTEA) Assay for Intercellular Adhesion Molecule 1 (ICAM1) using HepaRG (AID 2283507). The gist of the method: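 Differentiated human HepaRG cells in serum-free induction medium exposed 48 h in duplicate to 8 half-log concentrations (top 100 uM, 0.5% DMSO). ICAM1 mRNA quantified by TaqMan qRT-PCR, normalized to ACTB, GAPDH and POLR2A; bidirectional fitting versus DMSO.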

Read-out in test [11]: Interleukin 6 (IL6), IL6 (gene 3569)
Briefly: LTEA_HepaRG_IL6: Life Technologies and Expression Analysis (LTEA) Assay for Interleukin 6 (IL6) using HepaRG (AID 2283509). The gist of the method:
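qRT-PCR read-out of IL6 transcript, normalized to three housekeeping genes, after 48 h chemical exposure of HepaRG cells; 8-point half-log series, top 100 uM, 0.5% DMSO vehicle. Bidirectional curve fitting against DMSO baseline.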

Read-out in test [12]: Interleukin 6 Receptor (IL6R), IL6R (gene 3570)
Kind of test: LTEA_HepaRG_IL6R: Life Technologies and Expression Analysis (LTEA) Assay for Interleukin 6 Receptor (IL6R) using HepaRG (AID 2283510). Summed up: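 HepaRG, 48 h exposure, 8-pt half-log series, top 100 uM, 0.5% DMSO vehicle, duplicates. Read-out: TaqMan qRT-PCR of IL6R transcript, housekeeping-gene normalized. Gain or loss fitted relative to DMSO baseline.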

Read-out in test [13]: Potassium channel subfamily K member 1 (KCNK1), KCNK1 (gene 3775)
Briefly: LTEA_HepaRG_KCNK1: Life Technologies and Expression Analysis (LTEA) Assay for Potassium channel subfamily K member 1 (KCNK1) using HepaRG (AID 2283511). Summed up: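 HepaRG, 48 h exposure, 8-pt half-log series top 100 uM, 0.5% DMSO vehicle, duplicates. Readout: KCNK1 transcript by qRT-PCR (Fluidigm array), housekeeping-normalized; bidirectional curve fit relative to DMSO baseline.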

Read-out in test [14]: Keratin 19 (KRT19), KRT19 (gene 3880)
Briefly: LTEA_HepaRG_KRT19: Life Technologies and Expression Analysis (LTEA) Assay for Keratin 19 (KRT19) using HepaRG (AID 2283512). Summed up: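 Differentiated HepaRG cells in serum-free induction medium, exposed 48 h in duplicate to 8 half-log concentrations up to 100 uM in 0.5% DMSO. KRT19 mRNA by qRT-PCR, normalized to ACTB, GAPDH, POLR2A; bidirectional fit vs DMSO.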

Read-out in test [15]: JUN Transcription Factor, JUN (gene 3725)
Kind of test: LTEA_HepaRG_JUN: Life Technologies and Expression Analysis (LTEA) Assay for JUN Transcription Factor using HepaRG (AID 2283513). The gist of the method: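 HepaRG, 48 h exposure, 8-pt half-log series top 100 uM, 0.5% DMSO, duplicate. JUN mRNA by qRT-PCR (Fluidigm), housekeeping-normalized (ACTB/GAPDH/POLR2A); bidirectional curve fit vs DMSO baseline.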

Read-out in test [16]: Lipoprotein lipase (LPL), LPL (gene 4023)
Kind of test: LTEA_HepaRG_LPL: Life Technologies and Expression Analysis (LTEA) Assay for Lipoprotein lipase (LPL) using HepaRG (AID 2283515). The gist of the method: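 HepaRG, 48 h exposure, 8-pt half-log dilutions from 100 uM, 0.5% DMSO vehicle, duplicates; qRT-PCR (Fluidigm array) of LPL mRNA vs housekeeping genes; bidirectional curve fit relative to DMSO baseline.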

Read-out in test [17]: Insulin-like growth factor-binding protein 1 (IGFBP1), IGFBP1 (gene 3484)
Kind of test: LTEA_HepaRG_IGFBP1: Life Technologies and Expression Analysis (LTEA) Assay for Insulin-like growth factor-binding protein 1 (IGFBP1) using HepaRG (AID 2283508). Summed up: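 HepaRG cells, plated 48 h then switched to serum-free induction medium, exposed in duplicate for 48 h to 8-point half-log series from 100 uM in 0.5% DMSO. mRNA measured by qRT-PCR, normalized to ACTB/GAPDH/POLR2A; bidirectional fit versus DMSO.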

Sequence of Hypoxia-inducible factor 1-alpha (Homo sapiens) (Q16665 whole entry, looked up): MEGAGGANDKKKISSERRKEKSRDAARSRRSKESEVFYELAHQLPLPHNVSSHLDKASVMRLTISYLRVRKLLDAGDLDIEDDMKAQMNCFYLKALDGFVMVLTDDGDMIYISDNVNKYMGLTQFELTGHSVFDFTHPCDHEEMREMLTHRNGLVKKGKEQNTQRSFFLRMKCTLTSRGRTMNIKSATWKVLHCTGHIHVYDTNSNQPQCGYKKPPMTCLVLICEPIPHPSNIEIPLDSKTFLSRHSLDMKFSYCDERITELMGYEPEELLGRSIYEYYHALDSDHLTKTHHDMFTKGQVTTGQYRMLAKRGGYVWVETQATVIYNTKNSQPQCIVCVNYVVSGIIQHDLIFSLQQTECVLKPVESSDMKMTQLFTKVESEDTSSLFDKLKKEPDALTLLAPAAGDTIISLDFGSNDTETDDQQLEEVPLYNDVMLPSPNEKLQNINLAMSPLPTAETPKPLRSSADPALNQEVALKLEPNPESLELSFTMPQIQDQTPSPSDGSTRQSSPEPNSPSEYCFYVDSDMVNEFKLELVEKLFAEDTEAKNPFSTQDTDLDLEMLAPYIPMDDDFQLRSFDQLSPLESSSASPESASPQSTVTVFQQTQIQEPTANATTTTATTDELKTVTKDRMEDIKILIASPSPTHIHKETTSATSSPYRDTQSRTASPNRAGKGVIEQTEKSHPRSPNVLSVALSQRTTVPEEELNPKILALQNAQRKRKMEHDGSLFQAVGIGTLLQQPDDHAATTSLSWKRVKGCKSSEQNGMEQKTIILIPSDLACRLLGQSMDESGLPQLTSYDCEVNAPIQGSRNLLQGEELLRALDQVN

One may read the AC50 as the concentration giving half of the maximal activity seen. In the case of `CCCOCC(=Nc1ccc(Cl)cc1C(F)(F)F)n1ccnc1`, the AC50 was 30.6 µM (active) in test [1]; 35 µM (active) in test [2]; 81.9 µM (active) in test [6]; 87.3 µM (active) in [7]; 53.2 µM (active) in [8]; 12.1 µM (active) in [9]. The AC50 in test [10] was 88.2 µM (active); in [11] it was 85.7 µM (active); in test [12] it was 66.4 µM (active); in test [14] it was 12 µM (active); in [15], 73.1 µM (active); in test [16] it was 12.8 µM (active). The compound was called inactive (in test [3]; in test [4]; in test [5]; with HGF (gene 3082); in [13]).

For the compound `S=C1NCCN1`, the result in [1], in test [2], in test [3], in test [4], in test [5] and in test [7] was inactive. Besides, the compound was called inactive (in [8]; with HGF (gene 3082); in [9]; in test [10]; in test [17]; in test [11]). Also, the call in test [12], in [13], in [14], in test [15] and in test [16] was inactive. Also, the AC50 in test [6] was 0.277 µM (active).

With `COc1cc(OC)nc(Sc2cccc(Cl)c2C(=O)O)n1`, the outcome in [1], in [2], in test [3], in test [4], in [6] and in test [7] was inactive. In addition, the result (in [8]; in the test with HGF (gene 3082); in test [9]; in test [10]; in test [17]; in test [11]) was inactive. Also, the compound was classed as inactive in test [12], in [13], in test [14], in [15] and in [16].

Consider `CCOP(=S)(Oc1cnc(C(C)(C)C)nc1)OC(C)C` (stereo not given), for which the AC50 in [1] was 4.63 µM (active); in [8] it was 14 µM (active); in test [9] it was 44.6 µM (active); in test [12], 25.1 µM (active). Further, the outcome in test [2], in test [3], in [4], in [5], in test [6] and in [7] was inactive. For the same compound, the result (in the test with HGF (gene 3082); in test [10]; in [17]; in [11]; in [13]; in test [14]) was inactive. In addition, the compound was called inactive in test [15] and in [16].

Source of the values: PubChem BioAssay (EPA / NIEHS).
